# About 85 (0.1%) of roughly 65,000 compounds were called active. The list comes from a sample in which actives are over-represented; it also holds similar structures and randomly drawn compounds. A number with no mark means an inactive call. No stated cut-off is given here; in the data, active means inhibition above about 50%; inactive means the rest.
# Molecular target: M-phase inducer phosphatase 2 (Homo sapiens) (UniProt P30305)
# Assay: inhibitors of Cdc25B phosphatase catalytic domain, primary screen, biochemical, OMFP fluorescence (AID 368)
# Conditions: recombinant Cdc25B, OMFP fluorescence Ex485/Em525; active compounds read high;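 compounds tested at 10 µM final in the well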
# M-phase inducer phosphatase 2 (Homo sapiens), sequence (P30305 whole entry, looked up, the tested form may be a part): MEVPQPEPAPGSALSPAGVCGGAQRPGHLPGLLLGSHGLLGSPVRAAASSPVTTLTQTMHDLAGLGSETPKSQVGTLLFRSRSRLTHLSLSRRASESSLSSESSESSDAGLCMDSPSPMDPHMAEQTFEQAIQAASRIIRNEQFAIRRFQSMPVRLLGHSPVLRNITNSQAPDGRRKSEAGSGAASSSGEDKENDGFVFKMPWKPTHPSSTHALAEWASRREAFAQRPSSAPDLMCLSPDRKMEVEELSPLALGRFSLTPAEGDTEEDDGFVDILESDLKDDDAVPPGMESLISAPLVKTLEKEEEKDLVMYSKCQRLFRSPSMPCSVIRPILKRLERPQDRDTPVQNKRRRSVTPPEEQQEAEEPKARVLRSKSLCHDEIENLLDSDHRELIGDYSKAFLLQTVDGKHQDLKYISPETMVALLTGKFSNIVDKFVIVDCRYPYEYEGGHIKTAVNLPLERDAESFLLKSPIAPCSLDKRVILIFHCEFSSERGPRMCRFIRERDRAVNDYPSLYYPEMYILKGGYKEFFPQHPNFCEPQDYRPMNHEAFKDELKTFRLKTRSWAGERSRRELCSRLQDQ
row,Structure (SMILES),inhibition
1,CC1CN(c2cc(=O)n(Cc3ccc(F)cc3)c(=O)[nH]2)CC(C)O1 (configuration not stated),-7.48%
2,O=S(=O)(c1cccc(-c2nnc(SC(F)F)n2-c2ccccc2)c1)N1CCCCC1,10.3%
3,CCc1c(C)nc2cc(-c3cccs3)[nH]n2c1=O,-13.1%
4,NC(=O)C1CC=CCC1C(=O)OCC(Cl)=C(Cl)Cl (configuration not stated),-7.55%
5,Cn1c(=O)c2c(nc(SCC(=O)Nc3ccccc3N3CCCCC3)n2C)n(C)c1=O,-12.6%
6,CCOc1cc(NC(=O)c2ccco2)c(OCC)cc1NC(=O)COc1ccccc1,2.37%
7,O=c1c2ccccc2oc2nc3n(c(=O)c12)CCCS3,-1.25%
8,CC(C)C1Cc2c(sc3c2c(=O)n(-c2ccccc2)c2nncn32)CO1 (configuration not stated),-39.8%
9,Cc1ccc(C(c2nnnn2CS(=O)(=O)c2ccc(C)cc2)N2CCC(C(N)=O)CC2)cc1 (configuration not stated),-6.28%
10,COC(=O)c1ccc(NC(=O)CN(c2ccc(C)cc2)S(=O)(=O)c2c(C)n[nH]c2C)cc1,5.5%
11,CCCCSc1nnc(-c2ccc(C)cc2)o1,-7.53%
12,Cc1ccc(N)cc1-n1c(C)ccc1C,1.36%
13,CCCN(CCC)C(=O)C1c2ccccc2Oc2ccccc21,-5.87%
14,CCOC(=O)N1CCC(NC(=O)CN2C(=O)COc3ccc(C(C)(C)C)cc32)CC1,-4.53%
15,CCOC(=O)c1c(C)nc(-c2ccccc2)nc1NC(=O)C(C)C,-5.5%
16,Cc1ccc2c(CSc3nncs3)cc(=O)oc2c1,-6.44%
17,COc1ccc(S(=O)(=O)N(C)CC(=O)Nc2ccc3c(c2)OCCO3)cc1OC,-5.79%
18,O=C1CCCc2c1[nH]c1ccc(Br)cc21,5.28%
19,O/N=C(\c1ccc2c(c1)OCCO2)C1CCCCC1,-1.56%
20,Cc1ccc(CNC(=O)CN2CCN(Cc3ccc(Cl)cc3)C2=O)cc1,1.98%
21,CCOC(=O)N1CCN(CC(=O)n2c(C)c(C)c3ccccc32)CC1,-1.72%
22,O=c1c(F)cn(C2CCCO2)c(=O)n1Cc1ccccc1Cl (configuration not stated),1.39%
23,CC1=C(C)CC2C(=O)N(c3cccc4ccccc34)C(=O)C2C1 (configuration not stated),-7.9%
24,CCOC(=O)N1CCN(CC(=O)c2c(C)[nH]c3ccccc23)CC1,60% (active)
25,C[N+]1(CCNC(=O)/C=N/O)CCCCC1,15.7%
26,COc1cccc(N(CC(=O)Nc2cccc(F)c2)S(C)(=O)=O)c1,-4.86%
27,CC1CN(C2CCN(C(=O)COc3ccccc3)CC2)CC(C)O1 (configuration not stated),-13.1%
